Assay [1] in a line: human hepatoma cell viability loss – ATP luminescence, cytotoxicity control for P. falciparum antimalarial project, primary screen (AID 2303;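 active means inhibition above 50%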;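 further: 0% = DMSO wells and 100% = digitonin-killed cells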). Particulars: HepG2 viability, 24-48 h, at 10 µM, stronger effect = higher value.
In assay [2] the target is Calcium-dependent protein kinase 4 (Plasmodium falciparum (isolate 3D7)) (UniProt Q8IBS5). The assay is described as follows: PfCDPK4 kinase inhibitors, biochemical, TCAMS library (AID 1159588). Particulars: recombinant PfCDPK4, Kinase-Glo ATP depletion luminescence.
Assay [3] can be described thus: selective SMN2 exon splicing luciferase activators – cell-based, SMN2/SMN1 luciferase reporters (AID 1598; call rule not given here). Particulars: SMN2 vs SMN1 luciferase splicing reporter cells, at 10 µM; SMN1 luciferase ratio: measured here: SMN1 luciferase reporter average; SMN2 luciferase ratio: measured here: SMN2 luciferase reporter average, stronger effect = higher value; SMN2/SMN1 luciferase ratio: stronger effect = higher value.

Assay [4] is described as follows: rescue of PC12 cells from polyQ htt toxicity – LDH release (AID 1610). Particulars: PC12 mutant huntingtin toxicity, final LDH at 4 uM, stronger effect = lower value. In general terms: LDH in the medium is a marker of cell lysis.
Assay [5] is described as follows: glutamate excitotoxicity neuroprotectants – cell-based, TUNEL DNA degradation staining, MNGlu (AID 1594; call rule not given here). Particulars: motor neurons, glutamate-induced death, at 1 µM, stronger effect = higher value.

The record followed here is PubChem BioAssay.

Where “and” joins values, the source holds several entries; their conditions need not be identical. Identical values can stand only once. Results filed as inconclusive are left out. For some of these results: Results with a measured potency or affinity are listed apart. Calls of active or inactive are those of the source. Unless noted, cut-off not given; nearly all actives show IC50 up to about 0.91 µM.

Chain of Calcium-dependent protein kinase 4 (Plasmodium falciparum (isolate 3D7)) (Q8IBS5 whole entry, looked up): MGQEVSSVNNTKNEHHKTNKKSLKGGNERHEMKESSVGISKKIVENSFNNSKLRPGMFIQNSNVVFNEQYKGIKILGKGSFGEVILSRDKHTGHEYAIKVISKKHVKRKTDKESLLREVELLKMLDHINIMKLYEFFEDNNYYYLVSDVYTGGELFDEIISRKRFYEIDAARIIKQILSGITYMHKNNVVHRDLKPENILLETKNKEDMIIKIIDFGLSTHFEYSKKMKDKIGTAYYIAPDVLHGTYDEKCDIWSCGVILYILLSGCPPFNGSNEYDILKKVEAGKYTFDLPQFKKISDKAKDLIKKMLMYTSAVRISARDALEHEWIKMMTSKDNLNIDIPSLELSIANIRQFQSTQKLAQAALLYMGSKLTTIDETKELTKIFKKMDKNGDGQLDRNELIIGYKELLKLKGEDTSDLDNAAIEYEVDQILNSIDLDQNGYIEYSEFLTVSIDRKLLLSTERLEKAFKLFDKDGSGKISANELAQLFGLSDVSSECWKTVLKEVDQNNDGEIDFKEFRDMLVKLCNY

`CCN(CC)CCCC(C)Nc1ccnc2cc(Cl)ccc12` (stereo not drawn): the inhibition (commonly the drop in the measured response relative to a control, in per cent) in assay [1] is 12% (inactive). For the same compound, the outcome in assay [2] was inactive.
Turning to `c1ccc(CC2=NCCN2)cc1`, the inhibition in assay [1] is 3% (inactive). Further, in assay [2], the result was inactive.
With `N=C(N)c1ccc(OCCCCCOc2ccc(C(=N)N)cc2)cc1`, in assay [2], the outcome was inactive.
For the compound `c1ccc([C@H]2CN3CCSC3=N2)cc1`, the inhibition in assay [1] is 11% (inactive). The outcome in assay [2] was inactive.
As for `CCN(CCO)CCCC(C)Nc1ccnc2cc(Cl)ccc12` (stereo not drawn), the inhibition in assay [1] is 3% (inactive). The outcome in assay [2] was inactive.
`NC12CC3CC(CC(C3)C1)C2`: in assay [3], the SMN1 luciferase ratio was found to be 0.84, the SMN2/SMN1 luciferase ratio was 1.22 (active) and the SMN2 luciferase ratio was found to be 1.01. Besides, the inhibition in assay [1] was 31% (inactive). Besides, the outcome in assay [2] was inactive.
With `CC[C@H]1CN2CCc3cc(OC)c(OC)cc3[C@@H]2C[C@@H]1C[C@H]1NCCc2cc(OC)c(OC)cc21`, the inhibition in assay [1] was 43% (inactive). The result in assay [2] was inactive.
For `CCCCCN=C(N)N/N=C/c1c[nH]c2ccc(OC)cc12`, the inhibition in assay [1] is 16% (inactive). In assay [2], the outcome was inactive.
Consider `CCN(CC)CCCC(C)Nc1c2ccc(Cl)cc2nc2ccc(OC)cc12` (stereo not drawn), for which the outcome in assay [2] was inactive.
Turning to `CC(C)C(=O)Nc1ccc([N+](=O)[O-])c(C(F)(F)F)c1`, in assay [4], the normalised LDH release is 0.739.
Regarding `COC1=CC(=O)C[C@@H](C)[C@]12Oc1c(Cl)c(OC)cc(OC)c1C2=O`, the protection in assay [5] is 17% (active).
For the compound `CO[C@@]1(NC(=O)Cc2cccs2)C(=O)N2C(C(=O)O)=C(COC(N)=O)CS[C@@H]21`, in assay [3], the SMN1 luciferase ratio came to 1.2, the SMN2/SMN1 luciferase ratio is 1.24 (active) and the SMN2 luciferase ratio was determined as 1.48.
Regarding `CN(C)CCOC(c1ccc(Cl)cc1)c1ccccn1` (stereo not drawn), the normalised LDH release in assay [4] was found to be 0.839.
With `CCc1nc(N)nc(N)c1-c1ccc(Cl)cc1`, in assay [1], the inhibition was 66% (active) and 71% (active).
In the case of `OCCN1CCN(CCCN2c3ccccc3Sc3ccc(Cl)cc32)CC1`, the normalised LDH release in assay [4] is 0.608.
As to `O=C(CCCN1CC=C(n2c(=O)[nH]c3ccccc32)CC1)c1ccc(F)cc1`, the protection in assay [5] was 35% (active).
